Only some compounds are listed: those with a hit (about 2.8% of all), similar ones and a draw of the others.
PglD DTNB: PglD (C. jejuni) enzyme inhibition; actives 0.098% (n = 360,000); purified PglD enzyme, DTNB colorimetric CoA detection; inhibition, % at 12.5 µM; in the data active = inhibition above about 16%, passing the limit was not always enough
dFosB act: mouse delta FosB homodimer activation; purified delta FosB, TAMRA-CDK5 oligo fluorescence polarization; percent of positive-control signal above neutral wells; activation, % at 25 µM; actives 0.99% (n = 340,000);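 active = mean activation above about 17%, with every replicate also reaching it, limit read from the data, passing the limit was not always enough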
SIRT5 block: sirtuin-5 (human) deacylase inhibition; AID 652115; actives 1.1% (n = 330,000); inhibition, % at 15 µM; Q9NXA8; Purified SirT5, succinyl-peptide AMC, trypsin-coupled fluorescence; in the data active = inhibition above about 15%
CDK5 p35 inh: blocks human CDK5/p35 kinase activity; Recombinant CDK5/p35, ADP-Glo luminescence, 60 min; Q00535+Q15078; inhibition, % at 10 µM; actives 0.01% (n = 330,000);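 active = highest replicate inhibition of at least 50% and at least 75% of replicates reaching 50%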;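 also: plate controls were DMSO neutral control for no effect and GW8510 at 10 µM for full effect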
Target sequence (Q00535 whole entry, looked up): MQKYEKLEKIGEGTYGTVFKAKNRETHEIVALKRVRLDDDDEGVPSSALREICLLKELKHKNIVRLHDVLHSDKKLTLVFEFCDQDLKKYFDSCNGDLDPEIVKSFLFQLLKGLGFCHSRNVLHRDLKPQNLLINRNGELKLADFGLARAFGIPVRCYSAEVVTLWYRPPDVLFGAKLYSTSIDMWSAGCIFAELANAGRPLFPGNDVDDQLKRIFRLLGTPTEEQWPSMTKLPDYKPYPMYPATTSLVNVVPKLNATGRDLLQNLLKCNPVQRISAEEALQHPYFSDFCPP
Target sequence (Q15078 whole entry, looked up): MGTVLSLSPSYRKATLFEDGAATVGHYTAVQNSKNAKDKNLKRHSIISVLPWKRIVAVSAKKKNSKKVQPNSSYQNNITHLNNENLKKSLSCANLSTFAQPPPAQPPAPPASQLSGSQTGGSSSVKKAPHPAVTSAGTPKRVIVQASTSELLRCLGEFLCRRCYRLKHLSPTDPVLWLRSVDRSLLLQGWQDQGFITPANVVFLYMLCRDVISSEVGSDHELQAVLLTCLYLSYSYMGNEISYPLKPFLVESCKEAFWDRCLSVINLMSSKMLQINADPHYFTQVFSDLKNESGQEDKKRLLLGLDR
PvdQ acylase: P. aeruginosa PvdQ acylase inhibition; actives 0.063% (n = 340,000); inhibition, % at 10 µM; purified PvdQ acylase, fluorescence plate reader; AID 488965; in the data active = inhibition above about 30%, passing the limit was not always enough;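 also: 0% = vehicle neutral wells and 100% = reference inhibitor wells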
FGF22 binding: FGF22 (human) thermal shift binding | actives 1.5% (n = 340,000) | activity (Tm shift, normalised), % at 9.99 µM | recombinant FGF22 thermal shift, SYPRO orange fluorescence; percent of sucrose octasulfate shift, DMSO zero | Q9HCT0;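 active = mean Tm shift, scaled 0 neutral to 100 positive control, at about 1.3% or above, every replicate too, limit read from the data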
* hit, by the source's call; · = not tested or not shown.

SMILES	PglD DTNB	dFosB act	SIRT5 block	CDK5 p35 inh	PvdQ acylase	FGF22 binding
O=C(O)C(Cc1c[nH]c2ccccc12)NS(=O)(=O)c1ccc(Br)cc1 (stereo not drawn)	-5.7	-1.8	-3.0	0.0	-0.5	0.1
Cc1noc(C)c1COc1ccc(C(=O)N2CCN(S(=O)(=O)c3cccc(F)c3)CC2)cc1	-7.2	-4.9	27.9*	-1.2	-16.7	·
COc1ccc(/C=N/NC(=O)c2nnn(-c3nonc3N)c2-c2cccc(OC)c2)cc1	-0.2	-0.7	-0.1	·	-8.9	0.1
CCCCN(CCCC)S(=O)(=O)c1c(C)[nH]c(=O)[nH]c1=O	·	-4.7	22.0*	-2.1	-13.0	0.3
C[C@@H]1CN([C@H](C)CO)C(=O)c2cc(NC(=O)NC3CCCCC3)ccc2O[C@H]1CN(C)S(=O)(=O)c1cn(C)cn1	-3.9	·	3.8	·	·	-0.5
CC1(C)SC(=Nc2ccccc2)N(S(=O)(=O)c2ccccc2)C1=O	0.0	5.0	-8.4	0.2	-6.6	0.1
Cc1ccccc1S(=O)(=O)N1C[C@H]2[C@@H](c3ccccc31)[C@@H](CO)N2C(=O)CC1CC1	-0.4	·	6.1	·	·	-0.5
CCOC(=O)C1(CCOC)CCN(Cc2ccc3nonc3c2)CC1	4.0	8.2	-1.1	-3.8	-21.9	-0.2
CN1[C@H](C(=O)NC2CCCCC2)[C@@H](CO)[C@@H]2Cn3c(ccc(-c4cccc(F)c4)c3=O)[C@@H]21	1.1	·	16.5*	·	·	·
Cc1ccc2c(c1)[C@H]1[C@H](CO2)[C@H](c2ccccc2)[C@]2(C)C(=O)Nc3ccc(Cl)cc3C(=O)N12	7.0	-2.0	16.3*	-2.2	-9.5	-0.6
Nc1nc(NCc2ccccc2)nc(NCc2ccccc2)c1[N+](=O)[O-]	2.7	6.4	·	-0.7	6.0	·
C[C@H](CO)N1C[C@H](C)[C@@H](CN(C)C(=O)C2CCCCC2)Oc2cc(-c3cncnc3)ccc2S1(=O)=O	43.9	·	0.4	·	·	0.3
O=C(C[C@H]1CC[C@H]2[C@@H](COC[C@H](O)CN2Cc2ccccc2F)O1)N1CCc2ccccc2C1	-0.5	·	-8.8	·	·	-0.3
COc1ccc(S(=O)(=O)Nc2ccc3c(c2)CC(=O)N([C@@H](C)CO)C[C@@H](C)[C@H](CN(C)Cc2ccc(C(F)(F)F)cc2)O3)cc1	-0.5	·	23.8*	·	·	-0.5
C[C@H](NC(=O)C[C@H]1C[C@@H]2c3cc(NC(=O)NC4CCCCC4)ccc3O[C@@H]2[C@H](CO)O1)c1ccccc1	-3.1	·	2.8	·	·	-0.1
CC(C)(C)C(O)CN1CCCC1 (stereo not drawn)	4.9	1.8	1.0	1.0	0.5	43.6*
O/N=C\c1cccn1-c1nccs1	1.5	7.1	2.1	0.1	8.4	0.2
COc1cccc(CN(CCC(C)C)S(=O)(=O)c2cc(Br)ccc2Br)c1	-5.6	5.5	28.2*	-0.9	-6.8	0.0
CC1(C)CC(NC(=O)c2sc3cc(Cl)ccc3c2Cl)CC(C)(C)N1	·	-5.6	-2.1	-0.1	-3.1	43.4*
CCN(CC)c1ccc(-c2sc(Nc3ccccc3)n[n+]2-c2ccc(F)cc2)cc1	1.3	27.6*	-0.5	0.5	-28.3	-0.1
C[C@@H]1CCCCO[C@H](CN(C)Cc2ccncc2)[C@H](C)CN([C@@H](C)CO)C(=O)c2cc(NC(=O)Cc3ccccc3)ccc2O1	0.2	·	-4.4	·	·	0.0
Cc1noc(C)c1NC(=O)N(C)C[C@@H]1OCCCC[C@H](C)Oc2ccc(N(C)C)cc2C(=O)N([C@@H](C)CO)C[C@@H]1C	-3.9	·	0.7	·	·	-0.3
COc1ccc(S(=O)(=O)Nc2cccc3c2O[C@@H](CN(C)C)[C@@H](C)CN([C@H](C)CO)C3=O)cc1	-5.4	·	-3.8	·	·	-0.1
COCC#Cc1ccc2c(c1)O[C@H](CN(C)C(=O)Nc1ccc(OC)cc1)[C@@H](C)CN([C@@H](C)CO)S2(=O)=O	0.0	·	-4.9	·	·	-0.1
c1cc2c3c(cccc3c1)NC1(CCCCC1)N2	-1.6	40.3*	6.2	2.0	-3.8	-0.1
Cc1ccc(CNC(=O)COC(=O)CCCOc2ccc(Cl)cc2Cl)cc1	-5.8	-7.4	-2.1	-1.7	-14.6	0.2
Cc1cccc(NC(=O)Cn2cnc3c(cnn3-c3ccc(F)cc3)c2=O)c1C	1.6	48.5*	-0.7	-0.1	1.3	0.2
N#CC(=C(O)COC(=O)c1ccc2c(c1)OCCO2)c1nc2ccccc2[nH]1	·	7.2	·	1.4	11.2	0.0
COc1cc(/C=N/N2CCN(Cc3ccc(Cl)cc3)CC2)cc(Br)c1O	3.9	-13.2	18.4*	-0.5	5.7	0.0
